An excerpt weighted towards active compounds, which were near 2.1% of everything screened.
ADAM17 inh: inhibitors of human ADAM17; P78536; recombinant ADAM17, EDANS/DABCYL FRET peptide cleavage; inhibition, % at 6.95 µM; 370,000 compounds, 0.83% hits;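 active means inhibition above the mean of compounds lying between control limits plus 3 SD, set per campaign, cut at about 8.5% in these data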;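 further: 0% = DMSO-only wells as the low control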
Rce1 inhib: inhibitors of yeast Ras-converting enzyme; calls only; 290,000 compounds, 0.27% hits; yeast membranes, quenched prenylated peptide cleavage fluorescence; Q03530;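 active means fall in fluorescence gain of 50% or more versus controls, with final raw signal at or below 3038400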;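 further: plate controls were neutral control wells for no effect and wells lacking membranes for full effect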
PLC-gamma1 inh: inhibitors of human phospholipase C gamma1; inhibition, % at 12.2 µM; purified PLC-gamma1, fluorogenic substrate, fluorescence; 370,000 compounds, 0.84% hits; AID 720700; P19174; in the data active means inhibition above about 9.5%
ADAM10 inh: ADAM10 inhibition, QFRET primary screen. 370,000 compounds, 0.62% hits. recombinant ADAM10, EDANS/DABCYL FRET peptide cleavage, 3 h. inhibition, % at 7 µM;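 active means inhibition above a per-campaign cutoff equal to the mean of compounds falling between control-based bounds plus 3 SD, cut at about 20% in these data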;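 further: 0% = DMSO wells while the 100% control is not disclosed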
Target sequence (O14672 214-748 limits assumed): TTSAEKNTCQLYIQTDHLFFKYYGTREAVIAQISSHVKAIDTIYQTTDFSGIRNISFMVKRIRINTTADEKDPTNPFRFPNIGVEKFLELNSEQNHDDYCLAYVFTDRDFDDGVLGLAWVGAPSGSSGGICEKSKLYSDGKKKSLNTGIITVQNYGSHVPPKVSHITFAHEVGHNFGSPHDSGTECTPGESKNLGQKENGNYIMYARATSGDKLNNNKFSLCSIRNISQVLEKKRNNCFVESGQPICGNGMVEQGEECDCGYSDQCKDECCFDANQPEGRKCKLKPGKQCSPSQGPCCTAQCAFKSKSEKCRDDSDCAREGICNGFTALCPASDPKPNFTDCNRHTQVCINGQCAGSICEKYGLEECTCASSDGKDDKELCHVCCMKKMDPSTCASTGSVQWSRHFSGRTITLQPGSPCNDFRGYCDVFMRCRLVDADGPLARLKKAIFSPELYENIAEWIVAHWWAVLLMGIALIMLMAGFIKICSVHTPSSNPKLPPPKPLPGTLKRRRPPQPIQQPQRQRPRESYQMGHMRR
PLC-beta3 inh: PLC-beta3 (human) inhibition, primary screen; Q01970; 370,000 compounds, 0.18% hits; Purified PLC-beta3, fluorogenic substrate, fluorescence; inhibition, % at 12.2 µM; AID 720704; in the data active means inhibition above about 11%;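 further: 0% = median of compound wells on plate and 100% = full blocker control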
ADAM10 confirm: human ADAM10 inhibition, confirmation | shares compounds with ADAM10 inh | ADAM10 QFRET peptide cleavage, EDANS fluorescence | inhibition, % at 6.95 µM | 2,100 compounds, 1% hits;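 active means inhibition above about 20% chosen separately for each screening run, limit read from the data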;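 further: 0% = DMSO wells and 100% = marimastat wells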
ADAM17 ctr: inhibits human ADAM17 in ADAM10 exosite counter-screen; shares compounds with ADAM10 inh; ADAM17 QFRET peptide cleavage, EDANS fluorescence; inhibition, % at 6.95 µM; 2,100 compounds, 0.5% hits;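 active means mean triplicate inhibition above the solvent-only control wells' mean plus 3 SD, cut at about 12% in these data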;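 further: 0% = DMSO wells and 100% = marimastat wells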
* = called active by the depositor; i = inactive; . = no result given.

SMILES | ADAM17 inh | Rce1 inhib | PLC-gamma1 inh | ADAM10 inh | PLC-beta3 inh | ADAM10 confirm | ADAM17 ctr
CSc1ccc(S(=O)(=O)NCc2ccc(Cl)cc2Cl)cc1 | 2 | i | 2 | 20* | 0 | 2 | 0
Cc1ccc(S(=O)(=O)N2CCN(C(=O)c3ccc(-n4cncn4)c([N+](=O)[O-])c3)CC2)c(C)c1 | -2 | . | 1 | -7 | -1 | . | .
COc1ccc(-n2nc(C(=O)NCC(=O)O)c3ccccc3c2=O)cc1 | -2 | i | -13 | 7 | -22 | . | .
CSCC[C@H](NC(=O)OC(C)(C)C)c1nnc(SCc2cccc(F)c2)o1 | 1 | i | 3 | 20* | 4 | 1 | 0
CC1CCCN(S(=O)(=O)c2ccc(NC(=O)CN3C(=O)NC(C)(c4ccccc4)C3=O)cc2)C1 (configuration not stated) | 5 | i | 4 | 20* | -9 | 4 | 1
O=C(O/N=C\c1ccc(N2CCCCC2)c([N+](=O)[O-])c1)c1cccc(Cl)c1 | -2 | i | 1 | -2 | 1 | . | .
COc1ccc(S(=O)(=O)NC2CCCCCC2)cc1C(N)=O | -1 | i | 2 | 2 | -3 | . | .
COc1ccc(S(=O)(=O)NC(=O)C2(C)CCN2C(=O)Cc2ccccc2Cl)cc1 (configuration not stated) | -1 | . | 0 | 86* | 0 | 0 | 0
CCN(CC)S(=O)(=O)c1cccc(-c2n[nH]c(=S)n2/N=C/c2ccc(OC(F)F)cc2)c1 | 8 | i | 1 | 20* | -5 | 6 | 3
CCOC(=O)N1CCN(c2ccncc2S(=O)(=O)N2CCCCC2)CC1 | 1 | . | 4 | 2 | -3 | . | .
O=C(Nc1ccncc1)c1cccc(S(=O)(=O)N2CCOCC2)c1 | 1 | i | 1 | -8 | -5 | . | .
CC(C)(C)C1CCSC2=NCCC[C@]2(c2ccccc2)C1 (some centres not stated) | 0 | . | 1 | -8 | 1 | . | .
C(=C\c1ccccc1)/C=N/Nc1nc2ccccc2s1 | 4 | i | -99 | 26* | -106 | 23* | 8
O=C(NN=Cc1cccc(OCc2ccccc2)c1)c1cc(-c2ccc(Cl)cc2)n[nH]1 | -9 | . | 1 | -30 | 4 | . | .
CCCCNC(=O)C[C@H]1C[C@@]2(C(=O)OC)C(=C[C@H](C3CCCC3)O[C@@H]2C)N(Cc2cccc3ccccc23)C1=O | 6 | . | 6 | 24* | 5 | 7 | 2
O=C(c1ccc(C#Cc2ccccc2)o1)N1CCN(c2ccccn2)CC1 | 6 | i | -16 | 22* | -17 | 4 | 1
COc1ccc(CCC(=O)N2c3ccccc3N=C(c3ccc(C(F)(F)F)cc3)C2C(=O)NC2CCCC2)cc1 (configuration not stated) | 3 | . | -5 | 1 | -11 | . | .
COC(=O)[C@]12C[C@H](CC(=O)NCc3cccc4ccccc34)C(=O)N(Cc3ccccc3)C1=C[C@H](C(C)(C)C)O[C@@H]2C | 5 | . | 0 | 12 | 4 | . | .
O=C(NCCn1cc(SCc2ccccc2)c2ccccc21)c1c(F)cccc1F | 7 | i | 0 | 24* | -3 | 5 | 3
CCNS(=O)(=O)c1ccc(CCC(=O)Nc2cc(Cl)ccc2Oc2ccccc2)cc1 | 6 | i | -4 | 21* | -14 | 4 | 2
CCCC1S/C(=N/N=C/c2cccs2)NC1=O (configuration not stated) | 2 | i | 3 | 4 | 6 | . | .
O=C(NNC(=S)NC(=O)c1ccc(F)cc1)c1ccncc1 | 1 | . | -2 | -1 | 2 | . | .
COC(C(=O)NNS(=O)(=O)c1ccccc1[N+](=O)[O-])c1ccccc1 (configuration not stated) | -6 | i | 1 | 2 | -4 | . | .
Cc1ccc([C@H]2C[C@@H](n3cc(COC(=O)c4ccccc4)nn3)[C@H](O)CN2Cc2cccs2)cc1 | -3 | . | 1 | -4 | 1 | . | .
O/N=C/c1cc(Cl)ccc1OCc1ccccc1Cl | 5 | i | -3 | 23* | 0 | 9 | 2
SMILES | ADAM17 inh | Rce1 inhib | PLC-gamma1 inh | ADAM10 inh | PLC-beta3 inh | ADAM10 confirm | ADAM17 ctr
O=C1C(=O)N(C2CCCC2)C(=O)N1Cc1c(F)cccc1Cl | -1 | i | -3 | 21* | 0 | 2 | 0
CC1=NNC(=O)/C1=C\c1cn(-c2ccccc2)nc1-c1ccccc1 | 16* | i | 10* | 24* | 3 | 6 | 2
O=C(COC(=O)CCSc1ccccc1Cl)Nc1ccc(F)cc1F | 7 | i | 2 | 23* | 3 | 2 | 1
CCN(c1ccccc1)S(=O)(=O)c1ccc(N2CCN(c3ccc(O)cc3)CC2)nc1 | 3 | . | -2 | 25* | -1 | 6 | 1
COc1ccc(C(CNC(=O)C2COc3ccccc3O2)N2CCCC2)cc1 (configuration not stated) | -3 | . | -3 | -4 | -6 | . | .
CCN(CC)Cc1cc(Nc2c3ccccc3nc3c4ccccc4n(C)c23)cc(CN(CC)CC)c1O | -93 | . | -352 | -325 | -464 | . | .
COc1cc(/C=C/C(=O)N(C)CC(=O)Nc2ccccc2SC)cc(OC)c1OC | -32 | . | -29 | -128 | -44 | . | .
CCOC(=O)CN(Cc1ccccc1)C(=O)OC(C)(C)C | . | i | . | . | . | . | .
O=C(CSc1nnc(CCCN2C(=O)c3cccc4cccc(c34)C2=O)n1-c1ccccc1)NCCCO | -51 | i | -16 | -214 | -14 | . | .
CCCOc1ccc(C(=O)CCC(=O)OCC(=O)N2CCN(S(=O)(=O)c3ccc(C)cc3C)CC2)cc1 | 8 | . | -2 | 21* | -6 | 5 | 1
CCOCCn1c(CC)nc2ccccc21 | -7 | i | 0 | -3 | -7 | . | .
Cc1ccc(NC(=O)CNc2ccc(Cl)c(Cl)c2)cc1S(=O)(=O)N(C)C | 8 | i | 1 | 23* | -1 | 5 | 2
CC1(C(=O)NCc2cccc3ccccc23)CCN1Cc1ccccc1OC(F)F (configuration not stated) | 6 | . | 2 | 21* | 0 | 3 | 1
Oc1ccc(C[C@H]2CNC(=S)N2CC2CCCN2C[C@H](Cc2ccc(O)cc2)N2C[C@H](Cc3ccccc3)N(CC3CCCCC3)C2=S)cc1 (some centres not stated) | 13* | . | 2 | 20* | 4 | 25* | 9
CCOc1ccc2nc(S(=O)(=O)NC(=O)C3(C)CCN3C(=O)c3cccc(F)c3)sc2c1 (configuration not stated) | -2 | . | -1 | -21 | -2 | . | .
C/C(CC(=O)NC1CCCCC1)=N\NC(=O)c1ccccc1C | -2 | i | 0 | -1 | -2 | . | .
C=CCN1c2ccccc2[C@]23C[C@@H](C(=O)OC)N(C(=O)NC4CCCC4)C2=NC(C(=O)OC)=C(C(=O)OC)[C@H]13 | 10* | i | 4 | 21* | 5 | 3 | 1
Cc1ccc(-n2ncc(C(=O)Nc3cc(Cl)ccc3Cl)c2C2CCNCC2)cc1 | -4 | i | -1 | -4 | -2 | . | .
CC(C)N1C(=O)C(Cc2nc3ccccc3c(=O)n2-c2ccccc2)c2ccccc21 (configuration not stated) | 2 | i | -3 | 86* | 0 | 3 | 1
